KLK7 zymogen act – activators of human kallikrein-7 zymogen. P49862. purified proKLK7, EDANS-DABCYL substrate fluorescence; 100% is mature enzyme control, 0% vehicle. activation, % at 7 µM. 370,000 compounds, 0.9% hits. AID 652039;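 active means activation above the mean of all tested compounds plus 3 SD, computed per campaign excluding outliers beyond control limits, cut at about 13% in these data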
Neddyl block – cullin neddylation inhibition; AID 651699; TR-FRET cullin neddylation, biochemical; 360,000 compounds, 0.58% hits; calls only at 25 µM; in the data active means inhibition above about 36%
FAS TE block – FAS thioesterase (human) inhibition; recombinant FAS-TE, OMFH fluorogenic substrate, fluorescence endpoint; inhibition, % at 15 µM; 360,000 compounds, 0.67% hits;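 active means compounds whose normalised, plate-corrected inhibition of enzyme fluorescence in the single-dose primary screen is 50% or more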;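 further: 0% = DMSO with enzyme and 100% = substrate without enzyme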
PfG6PD inh – PfG6PD (Plasmodium falciparum) enzyme inhibition; PfGluPho enzyme, NADPH resazurin-diaphorase fluorescence; inhibition, % at 20 µM; 350,000 compounds, 0.78% hits; AID 504690;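 active means inhibition reaching at least a set limit at 20 µM in the primary screen, cut at about 59% in these data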;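 further: 0% = DMSO wells with substrate and 100% = DMSO wells lacking glucose-6-phosphate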
PfG6PD confirm – confirmation of Plasmodium falciparum G6PD inhibitors | shares compounds with PfG6PD inh | recombinant PfGluPho, NADPH-diaphorase-resazurin fluorescence | inhibition, % at 20 µM | 2,400 compounds, 34% hits | AID 504753;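 active means inhibition of at least 50% at 20 µM in any single replicate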;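 further: 0% = DMSO with substrate and 100% = DMSO lacking glucose-6-phosphate substrate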
Diaphorase 10uM – inhibits diaphorase or oxidizes, flagging false PfG6PD hits; shares compounds with PfG6PD inh; diaphorase-coupled resazurin reduction, fluorescence, NADPH 10 uM; inhibition, % at 20 µM; 820 compounds, 39% hits;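 active means average inhibition reaching 50% or more with the compound at 20 µM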;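 further: resorufin red fluorescence formed as diaphorase reduces resazurin using NADPH; 0% = DMSO with enzyme and 100% = DMSO without enzyme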
Diaphorase 30uM – diaphorase inhibition or oxidation at 30 uM NADPH; 820 compounds, 29% hits; AID 504863; inhibition, % at 20 µM; Diaphorase/resazurin coupled assay, resorufin fluorescence; shares compounds with PfG6PD inh;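 active means inhibition averaging 50% or more, tested at 20 µM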;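 further: 0% = DMSO with enzyme and 100% = DMSO wells lacking diaphorase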
The depositor's hits bear a star; i = inactive; . = no result shown. Hits are enriched below; roughly 2.7% of the tested compounds scored in any of these assays.

SMILES | KLK7 zymogen act | Neddyl block | FAS TE block | PfG6PD inh | PfG6PD confirm | others
OCc1ccccc1-c1cnc2sc(NCc3ccc(F)cc3)nn12 | 0 | i | 2 | . | .
C[C@@H]1CCN(C2CC2)S(=O)(=O)c2ccc(N3CC[C@@H](N(C)C)C3)cc2O1 | 0 | . | . | . | .
CC(C)Oc1ccccc1C1CC(=O)Nc2cc3c(cc21)OCO3 (stereo not given) | 0 | i | 7 | 80* | 40
COc1ccc(-c2cc3nc(C)cc(N4CCN(C(=O)c5ccoc5)CC4)n3n2)cc1 | 0 | . | 2 | 19 | .
Cc1ccc(C)c(Nc2nc3c(S(=O)(=O)c4ccccc4)nnn3c3ccccc23)c1 | -1 | i | 5 | -23 | .
COc1cccc(/C=N/NC(=S)Nc2cccc(S(=O)(=O)N(C)C)c2)c1 | 0 | i | 17 | 67* | 1
c1ccc(C2=Nn3c(nnc3-c3cc(-c4ccccc4)n[nH]3)SC2)cc1 | 0 | i | 2 | 60* | 11
O=C(CSc1nc2ccsc2c(=O)n1Cc1ccc(C(=O)O)cc1)NCc1ccco1 | 0 | i | -2 | -16 | .
Cc1[nH]c(=S)c(C#N)c(C)c1C(=O)Nc1ccccc1 | -1 | i | -12 | 62* | 37
CCCN(CCC)CCNC(=O)c1cc2c(=O)n(CC)c3ccccc3c2s1 | 0 | . | -2 | 16 | .
Cc1nc2cc(C(=O)N3CCN(C(=O)C(Cl)Cl)CC3)ccc2n1C1CCCC1 | 0 | . | . | . | .
CCCOc1ccc2oc(=O)c3c(c2c1)CCCN3C(=O)CN1CCN(c2ncccn2)CC1 | -1 | i | 22 | -1 | .
COc1cc(OC)c2c(-c3ccccc3)cc(=O)oc2c1C(CC(=O)N1CCOCC1)c1ccc(N(C)C)cc1 (stereo not given) | 1 | i | 22 | 1 | .
Cc1ccc2nc(C3CCCCC3)c(Cc3ccsc3)n2c1 | 0 | i | 5 | . | .
COc1ccc(-n2c(NN)nc3sc4c(c3c2=O)CCCC4)cc1 | 0 | i | -4 | 92* | 29
O=C1NC(C(=O)O)=CC(c2ccc([N+](=O)[O-])cc2)N1 (stereo not given) | 0 | i | 2 | 65* | 18
CCCCCCCCC(=O)N/N=C/c1cccc(Br)c1 | 0 | i | 8 | 81* | 11
Cc1ccc(C(=O)NCC(=O)NCC(=O)OCC(=O)c2ccc([N+](=O)[O-])cc2)cc1 | 0 | i | -8 | 63* | 62* | Diaphorase 10uM=-9;Diaphorase 30uM=0
Cc1ccc(CSCC(=O)N/N=C/c2sccc2C)cc1 | 0 | i | 0 | 78* | 52* | Diaphorase 10uM=63*;Diaphorase 30uM=54*
COc1ccccc1Nc1nnc(SCc2cc(=O)n3ccsc3n2)s1 | 1 | i | 4 | 67* | 40
O=C(Nc1nccs1)c1cccnc1Cl | 0 | i | 0 | -4 | .
COc1ccccc1NC(=O)Cn1nnc(C(=O)NCc2ccc3c(c2)OCO3)c1N | 0 | i | -1 | 4 | .
Cc1nc2oc3ccccc3c(=O)c2cc1C(=O)O | 0 | i | -8 | 13 | .
Cn1c2ccccc2c(=O)c2cc(C#Cc3cccc(N)c3)ccc21 | . | i | 8 | 62* | 21
O=C(Cc1cccs1)NNC(=S)NCc1ccc(Cl)cc1 | -1 | i | -1 | -5 | .
Cc1ccccc1NC(=O)CSc1nc(N)c(C#N)cc1C#N | 0 | i | -2 | -27 | .
Fc1ccc(COc2ccccc2C(=S)N2CCCC2)cc1 | 0 | i | 16 | 70* | 39
COc1ccc2[nH]c3c(c2c1)CCN1C(=O)C(CC(=O)NCCCn2ccnc2)C[C@H](C(=O)N2CCOCC2)[C@@]31CCC1CCCC1 (stereo not given in full) | 0 | i | 34 | -7 | .
O=C(/C=C/[C@H]1O[C@@H](n2cnc3c(NC(=O)c4ccccc4)ncnc32)[C@H](O)[C@@H]1O)NCc1ccco1 | 0 | i | -13 | . | .
CC1(C(=O)NCC2CC2)Cc2c(-c3ccccc3)ccnc2O1 (stereo not given) | 0 | i | -4 | . | .
